Shn3 3UTR inh – Schnurri-3 reporter inhibition in Clone20 osteoblasts | inhibition, % at 12.5 µM | 360,000 compounds, 0.52% hits | AID 588674 | Clone20 osteoblast Shn3 3'UTR firefly luciferase, 24 h;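 active = mean inhibition of at least 75% with every replicate also reaching 75%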;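 note: 0% = median of neutral control wells and 100% = pilot-screen positive control compound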
SRC3 inh – inhibits human SRC3 coactivator; AID 588352; 360,000 compounds, 0.17% hits; inhibition, % at 3.6 µM; HEK293 GAL4-SRC3 luciferase reporter, luminescence; Q9Y6Q9;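 active = inhibition above a per-campaign cutoff, the mean of all compounds plus 3 SD, cut at about 60% in these data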;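 note: 0% = DMSO-treated cells and 100% = gossypol-treated cells at 36 µM; higher means less SRC3-driven luciferase light from the GAL4 reporter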
SRC1 inh – human NCOA1 inhibition; Q15788; HEK293 GAL4-SRC1 luciferase reporter, luminescence; inhibition, % at 3.6 µM; 360,000 compounds, 0.12% hits; AID 588354;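 active = inhibition above the campaign mean plus 3 SD, with each screening campaign given its own cutoff, cut at about 60% in these data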;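 note: 0% = DMSO treated cells and 100% = gossypol at 36 µM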
Gli-Sufu antag – blocks Gli-Sufu signaling in a luciferase reporter; Sufu-KO-LIGHT fibroblasts, Gli luciferase reporter luminescence; 340,000 compounds, 0.74% hits; inhibition, % at 5 µM; AID 588413;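 active = inhibition above about 55%, limit read from the data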;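 note: 0% = DMSO-treated cells and 100% = wells with medium but no cells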
SRC2 inh – inhibits human steroid receptor coactivator 2; 370,000 compounds, 0.17% hits; HEK293 GAL4-SRC2 luciferase reporter, luminescence; AID 651957; inhibition, % at 9 µM;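 active = inhibition above the mean inhibition of all tested compounds plus 3 SD, set per campaign, cut at about 52% in these data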;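 note: 0% = DMSO treated cells and 100% = cells given Gossypol at 36 µM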
NR5A2 inv ag – suppresses constitutive activity of human LRH-1; 360,000 compounds, 0.13% hits; inhibition, % at 3.6 µM; HEK293T StAR-luciferase reporter, LRH-1 transfected, 24 h; AID 602396;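 active = inhibition above the mean inhibition of all tested compounds plus 3 SD, cut at about 73% in these data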;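 note: 0% = DMSO wells and 100% = reporter-only cells lacking LRH-1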
* hit, by the source's call; ? = inconclusive; . = not tested or not shown. The list is not random: actives were taken first. Their share in the collection is about 1.1%.

SMILES	Shn3 3UTR inh	SRC3 inh	SRC1 inh	Gli-Sufu antag	SRC2 inh	NR5A2 inv ag
COc1ccc2c(c1)-c1c(ssc1=S)C(C)(C)N2	18	66*	58	-21	42	46
O=C(Cc1ccccc1)NCCS(=O)c1ccc(Cl)cc1 (stereo unspecified)	92*	0	-14	-5	0	9
Cc1cc(C)nc(N/N=C/c2cc(Br)ccc2O)n1	89*	17	16	25	-15	-24
COc1ccc(-c2cn[nH]c2-c2ccc(OCc3ccccc3)cc2O)cc1	13	23	17	2	20	11
c1ccc(CCSc2nnc(-c3cccnc3)n2Cc2ccccc2)cc1	.	.	.	.	-7	.
N=c1c(-c2nc3ccccc3[nH]2)cc(C(=O)c2cccs2)nn1-c1ccccc1	-14	1	-2	8	.	-6
CCCCNC(=O)c1ccc(N2CCOCC2)c(NS(=O)(=O)c2ccc(OC)cc2)c1	22	11	10	4	0	-2
CN(C)c1ccc(C=c2c3ccccc3n3c2cc(-c2ccc(Cl)cc2)[n+]3C)cc1	?	68*	6	83*	-28	74*
COc1ccccc1CNc1ncc(-c2ccc(F)cc2)n1C	0	8	0	18	-5	4
Cc1cccc(NS(=O)(=O)c2ccc(NC(=O)CN(c3cc([N+](=O)[O-])ccc3C)S(C)(=O)=O)cc2)c1	65	40	17	20	54*	19
O=C(NNC(=S)Nc1ccc(Cl)c(Cl)c1)c1ccccn1	92*	-7	-6	-11	-35	0
CN[C@H]1CCc2cc(OC)c(OC)c(OC)c2-c2ccc(OC)c(=O)cc21	-7	33	-12	45	-5	49
CCOC(=O)N1C2CCC(C2)N1C(=O)OCC	93*	-17	4	5	-9	-2
CCS(=O)(=O)c1ccc(OC)c(N=Nc2ccc(O)c3ncccc23)c1	40	2	11	11	-45	-6
NS(=O)(=O)c1ccc(NC(=S)N2CCN(Cc3ccc(Cl)c(Cl)c3)CC2)cc1	21	17	-1	11	13	3
COC(=O)C1=C(CN2CCc3ccccc32)NC(=O)NC1c1cc(C)ccc1C (stereo unspecified)	21	8	-22	10	2	11
C=CCN(C(=O)[C@@H](C1CC1)[C@@H](O)c1ccc2ccccc2c1)c1ccccc1	.	.	.	.	4	.
COc1ccc(OC[C@@H](O)CN2CCC(C(O)(c3ccccc3)c3ccccc3)CC2)cc1	.	.	.	.	16	.
COC(=O)C1CN(C2CCCC2)CCS(=O)(=O)N1Cc1ccccc1 (stereo unspecified)	.	.	.	.	-6	.
O=C(O)CCCCCN1C(=O)CSC1=S	-22	34	4	8	81*	22
CCOc1cc(/C=C\[N+](=O)[O-])ccc1OCC(=O)Nc1ccccc1C	95*	-12	-4	-2	.	11
CCOC(=O)c1c(C)oc2cc(Cl)c(O)c(CN(C)C)c12	-53	-7	4	3	-32	0
CN(C)c1ccc(/C=N/Nc2cccc(C(=O)O)c2)cc1	92*	-179	-145	-145	-58	-129
CN(Cc1ccccc1)C(=O)OCc1cn(Cc2cccc(F)c2F)nn1	.	.	.	.	-2	.
Cc1cc(F)ccc1S(=O)(=O)Nc1ccccc1C(=O)Nc1ccccc1-c1nc2ccccc2[nH]1	91*	8	-5	13	.	0
SMILES	Shn3 3UTR inh	SRC3 inh	SRC1 inh	Gli-Sufu antag	SRC2 inh	NR5A2 inv ag
COc1ccc(C(=O)O[C@@H]2CCC[C@@]3(C(=O)N(Cc4ccccc4)c4ccccc43)[C@H]2NC(=O)CCc2ccccc2)cc1OC	.	.	.	.	18	.
Cc1c(N=Nc2c(-c3ccc([N+](=O)[O-])cc3)[nH]n(C(N)=S)c2=O)cccc1[N+](=O)[O-]	16	3	1	68*	-20	-10
CCOc1cc(/C=C2\CN(C)C/C(=C\c3ccc(O)c(OCC)c3)C2=O)ccc1O	96*	54	33	27	21	25
O=C(NCc1ccccc1)OCCCN1C(=O)CCC12CCCCC2	.	.	.	.	-6	.
Cc1cc(C)nc(SCc2ccc(C(=O)N/N=C/c3cccc(O)c3O)cc2)n1	84	66*	24	84*	33	-6
O=C(c1ccc(S(=O)(=O)Cc2ccccc2F)c([N+](=O)[O-])c1)N1CCCC1	-3	20	-9	10	-1	-3
COc1ccccc1N1CCN(Cc2ccc(OC)c(OC)c2OC)CC1	19	11	-7	13	12	13

Screens (PubChem BioAssay)
